Only some compounds are listed: those with a hit (about 7.5% of all), similar ones and a draw of the others.
FLuc modulator – inhibits or activates purified firefly luciferase, miR-21 counter-screen | purified FLuc, Km substrates, luminescence inhibition | Potency, µM (doses to about 57.5 µM), usual class: inhibitors | 360,000 compounds, 6.9% hits | AID 588342; note: nearly all actives have a fitted effect of over 55% in size
Target sequence (P08659 whole entry, looked up): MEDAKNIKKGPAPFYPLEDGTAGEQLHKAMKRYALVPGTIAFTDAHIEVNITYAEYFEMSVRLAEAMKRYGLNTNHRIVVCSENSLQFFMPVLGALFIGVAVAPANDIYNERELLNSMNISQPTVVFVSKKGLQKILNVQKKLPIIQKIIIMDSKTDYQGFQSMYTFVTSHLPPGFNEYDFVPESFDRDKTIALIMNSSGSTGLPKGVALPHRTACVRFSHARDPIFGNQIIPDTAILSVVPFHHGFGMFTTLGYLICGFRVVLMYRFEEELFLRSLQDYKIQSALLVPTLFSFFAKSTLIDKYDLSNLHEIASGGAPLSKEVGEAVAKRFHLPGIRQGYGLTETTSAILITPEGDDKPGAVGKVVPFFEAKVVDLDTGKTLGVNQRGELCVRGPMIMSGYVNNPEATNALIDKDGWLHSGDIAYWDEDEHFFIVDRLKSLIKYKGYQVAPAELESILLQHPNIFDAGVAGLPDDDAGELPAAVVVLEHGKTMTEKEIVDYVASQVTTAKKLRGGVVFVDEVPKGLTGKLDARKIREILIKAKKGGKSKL
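Biochemical qHTS of compounds, final roughly 60 µM downward over six points, against 10 nM purified firefly luciferase using Km concentrations of substrates (10 uM D-luciferin, 10 uM ATP) in Tris acetate pH 7.5 buffer; luminescence output.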
SMN2 splice up – SMN2 splice variant enhancement; Potency, µM (top dose mostly 46.1 µM), actives largely listed as activators; 210,000 compounds, 2.8% hits; HEK293 SMN2-luciferase splicing reporter, luminescence, 30-36 h; note: nearly all actives have a fitted effect of over 55% in size
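HEK293 cells carry an SMN2 […]–luciferase reporter in which exon 7 inclusion puts luciferase in frame. Cells were plated 10-12 h before compound addition, then incubated 30-36 h at 37C. ONE-Glo luminescence was read; sodium butyrate at 4.5 mM final served as control.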
NPC1 promoter act – activators of NPC1 promoter. Potency, µM (top dose mostly 9.22 µM), hits mostly activators. Huh7 NPC1 promoter luciferase reporter, 24 h. 320,000 compounds, 2.4% hits; note: nearly all actives have a fitted effect of over 60% in size
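Cells: Huh7 expressing luciferase under the NPC1 promoter, 1500/well. Seeded 2 h, compound added, incubated 24 h at 37 °C. Luciferase reagent, 10 min ambient, then luminescence.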
ELG1 genotoxic – genotoxicity induction in ELG1-luciferase HEK293T cells. HEK293T ELG1-luciferase reporter, luminescence, 16 h. Potency, µM (highest dose often 46 µM), most hits filed as activators. 330,000 compounds, 1.3% hits; note: nearly all actives have a fitted effect of over 60% in size
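Step 1: seed 2,000 HEK293T ELG1-luciferase cells per well. Step 2: add compound or DMSO, incubate 16 hr at 37 °C. Step 3: ONE-Glo, 30 min at room temperature, read luminescence.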
Rab9 prom act – activates the Rab9 promoter; Huh7 Rab9 promoter-luciferase reporter, luminescence, 24 h; Potency, µM (titrated, usually from 9.22 µM), usual class: activators; 320,000 compounds, 2.8% hits; AID 485297; note: nearly all actives have a fitted effect of over 60% in size
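Promoter activation is measured as luciferase luminescence in Huh7 cells stably transfected with a Rab9 promoter–luciferase construct, following 24 h compound exposure at 37 °C and 10 min reagent incubation at ambient temperature.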
Numbers stand for hits; i = inactive; ? = inconclusive; nt = not tested or not shown; [ ] = remark or other dose. Calls come from the whole dose curve; as a rule, active = well fitted curve in the direction sought with a large enough effect; inconclusive = small, poorly fitted or top-dose-only effect, or another doubt; inactive = no such curve, though single readings can be large; an effect the other way counts as inactive or inconclusive.

SMILES	FLuc modulator	SMN2 splice up	NPC1 promoter act	ELG1 genotoxic	Rab9 prom act
CCOc1ccccc1/C=N/NC(=O)c1cc(C(C)C)[nH]n1	?	nt	i	i	i
CCc1cc2c(=O)n(-c3ccc(C)cc3)cnc2s1	11µM	3.2µM	4µM	?	2.5µM
Cc1cc2nc(C)c(Cl)c(=O)n2[nH]1	i	i	i	i	i
O=C(N/N=C/c1ccc[nH]1)c1c[nH]c2ccccc12	15µM	nt	i	i	i
Cc1ccc2sc(-c3ccc(NC(=O)c4cc(-n5cnnc5)ccc4Cl)cc3)nc2c1	6µM	13µM	?	i	?
CCc1ccccc1NC(=O)CC1Sc2ccc(C(F)(F)F)cc2NC1=O (configuration not stated)	i	i	nt	nt	nt
CC(C)CN1CCN(Cc2cccn2-c2cccnc2)CC1CCO (configuration not stated)	i	nt	i	i	i
CCc1ccc(CNC(=O)Cc2ccc(NC(=O)C3=C(C)OCCS3)cc2)cc1	2.4µM	nt	?	?	i
COc1ccc2nc(NC(=O)c3cnccn3)sc2c1	3.01µM	3.98µM	3.16µM	?	2.24µM
CC(=O)c1cccc(NC(=O)c2cc(-n3cnnc3)ccc2Cl)c1	i	i	nt	nt	nt
C=CCn1c(SCC(=O)NCCC2=CCCCC2)nc2ccc(Cl)cc2c1=O	i	i	i	i	i
Cc1ccc(/C=N\NC(=O)c2ccc(Cn3cc(Br)c([N+](=O)[O-])n3)o2)o1	i	nt	i	i	i
Cc1nn(C)cc1/C=N/NC(=O)c1ccc2c(c1)OCO2	16.9µM	i	i	i	i
O=C(NCCc1cccs1)c1ccc(Cl)cc1	1.2µM	nt	0.355µM	?	0.316µM
COCCN1Cc2cccc(C(=O)Nc3cccc(OC)c3)c2C1=O	i	i	i	i	i
CC(c1ccccc1)c1nnc(N)s1 (configuration not stated)	i	nt	i	i	i
CN(CC(=O)Nc1ccc(F)cc1)C(=O)COC(=O)c1cccc(N(C)C)c1	?	nt	2.2µM	?	1.4µM
N#CCCN/N=C(/Cc1nc2ccccc2[nH]1)c1ccc(Cl)cc1	26.9µM	14.1µM	i	?	?
CCCn1nc(NC(=O)c2ccccn2)c2cc3cc(C)ccc3nc21	11µM	?	i	i	i
Cc1ccc(C(=O)O/N=C2\CCS(=O)(=O)c3sccc32)cc1	0.48µM	i	i	i	i
CCOC(=O)C1=NN(c2ccc(Cl)cc2)C(c2ccccc2)CC1=O (configuration not stated)	i	i	i	i	i
Cn1c(=N)n(CC(=O)c2ccccc2)c2ccccc21	1.2µM	nt	3.2µM	0.37µM	1.1µM
Cc1c(Cl)cccc1NC(=O)c1cc(-c2ccc3c(c2)OCO3)on1	i	i	nt	nt	nt
Cc1ccc2nc(SC(C)C(=O)N3CCOCC3)[nH]c2c1 (configuration not stated)	24µM	20µM	2.5µM	?	3.2µM
O=C1C(C2=NC(c3ccccn3)C3C(=O)N(c4ccc(OC(F)(F)F)cc4)C(=O)C23)=C(O)c2ccccc21 (configuration not stated)	i	nt	i	i	i
SMILES	FLuc modulator	SMN2 splice up	NPC1 promoter act	ELG1 genotoxic	Rab9 prom act
Cc1cc(C)c2c(n1)sc1c(=O)n(Cc3ccc(F)cc3)cnc12	i	nt	i	i	i
Cc1cc(-c2ccccc2)nc(N/N=C/c2cccnc2)n1	12µM	nt	i	i	i
CC(=O)Nc1ccc(Nc2ncnc3c2cnn3-c2cccc(C)c2)cc1	i	?	2.8µM	i	3.2µM
C(=N\Nc1ccccc1)/c1nc2ccccc2s1	1.5µM	nt	3.5µM	?	0.79µM
COc1ccc(/C=C/C(=O)Nc2ccc(-c3nnc4n3CCCCC4)cc2)c(OC)c1	26.9µM	i	i	i	i
CC(C)Cc1cc(C(=O)Nc2cccc(O)c2)no1	0.67µM	nt	?	?	?
CCOc1ccc2nc(NC(=O)CN3CCN(C)CC3)sc2c1	?	i	i	i	i
c1ccc(-n2ncc3c(NCCN4CCOCC4)ncnc32)cc1	?	nt	?	13µM	i
COc1ccc(-c2nc3cc(C)ccn3c2NCc2ccc3c(c2)OCO3)cc1	16.9µM	nt	i	i	?
CC1CCc2sc(C(=O)N/N=C/c3ccc(O)cc3)cc2C1 (configuration not stated)	2.1µM	nt	i	i	i
CN1CCS/C1=C\C=C1/SC(=S)N(CC(=O)O)C1=O	13µM	i	i	i	i
Cc1ccc(NC(=O)N2CCCCCC2)cc1C	17µM	nt	4.5µM	?	3.2µM
CC(=O)c1cccc(Nc2cc(C)nc3nc(-c4ccccc4C)nn23)c1	19µM	i	nt	nt	nt
Cc1nc2cc(-c3ccc(Br)cc3)[nH]n2c(=O)c1Cl	9.5µM	nt	?	16µM	2.5µM
COc1ccc(-c2nc(-c3ccncc3)no2)cc1	2.1µM	nt	0.5µM	?	0.56µM
Cc1cc(-c2ccc(Cl)cc2)c(C#N)c(N)n1	i	i	i	i	i
Cc1ccc(NC(=O)[C@H](CSCc2ccccc2)N2Cc3ccccc3C2=O)cc1	i	i	nt	nt	nt
COC(=O)c1c(N)sc(Cc2ccccc2)c1C	i	nt	i	i	i
CCNC(=S)N(CCc1c(C)[nH]c2ccc(C)cc12)Cc1cccs1	i	i	i	i	i
O=C(OCC(=O)c1ccc(Cl)s1)c1ccc(CO)cc1	21.3µM	nt	i	i	i
CC(C)OC(=O)Cn1nnc2c(cnn2-c2ccccc2)c1=O	17µM	i	i	i	i
O=C(Nc1ccc2c(c1)OCO2)c1cc(-c2ccc(O)cc2)on1	?	nt	3.5µM	?	?
CCOc1ccc2nc(NC(=O)c3nc(SC)ncc3Cl)sc2c1	i	i	nt	nt	nt
c1ccc(COc2ccc(OCCCCN3CCCC3)cc2)cc1	12µM	nt	2.2µM	?	2.5µM
O=C(COc1ccccc1)NC(NC(=S)Nc1ccccc1C(=O)O)C(Cl)(Cl)Cl (configuration not stated)	i	i	i	i	i
SMILES	FLuc modulator	SMN2 splice up	NPC1 promoter act	ELG1 genotoxic	Rab9 prom act
Brc1ccc2c(c1)C(c1ccc(N3CCOCC3)cc1)=NNC(c1cccs1)=N2	?	i	i	i	i
CCc1ccccc1NC(=O)CCc1c(C)nn(-c2ccc(N3CCOCC3)nn2)c1C	i	nt	i	i	i
NS(=O)(=O)c1ccc(NC(=O)/C=C/c2ccccc2[N+](=O)[O-])cc1	i	i	i	i	i
NC1=NC(=O)/C(=C/c2ccc(Br)cc2)S1	i	nt	i	i	i
COc1ccccc1NC(=O)c1c(O)c2ccccc2[nH]c1=O	?	nt	1.3µM	i	?
Cc1cc(C)c(C)c(OCC(=O)O/N=C(\N)c2ccccn2)c1	i	i	i	i	i
CC(=O)c1c(C)[nH]c(C(=O)N2CCCC(C)C2)c1C (configuration not stated)	i	nt	i	i	i
c1ccc2cc(-c3cc4ccccn4c3)ccc2c1	0.85µM	11µM	3.2µM	3.7µM	3.2µM
O=C(Nc1nc(-c2ccc(F)cc2)cs1)c1cccnc1	i	nt	i	i	i

Screening data (PubChem)
